Data published in the supplement of paper PMC8728848.
Many of the other results were omitted from the sample, so the strongest signals are more common in it than they were.

Experiments:
Test in all cases: glycan array binding signal (z-score within array); higher = stronger binding
Conditions in all cases: glycan notation: IUPAC condensed, linker removed
[1] = system: Fuc(a1-3)[Gal(b1-4)]GlcNAc(b1-2)Man
How it was run: (§1)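 Glycan array data were curated from 3228 arrays in the Consortium for Functional Glycomics database and kept only where the protein sequence was available. Glycan names were converted to IUPAC-condensed notation, and columns mapping to the same glycan were averaged. The binding signal is a within-array Z-score, averaged across arrays of the same protein sequence at different concentrations or buffers and across linkers. Negative Z-scores can be read as non-binding.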

[2] = system: Fuc(a1-3)[Gal3S(b1-4)]GlcNAc
How it was run: as §1

[3] = system: Fuc(a1-3)[GalNAc(b1-4)]GlcNAc
How it was run: as §1

[4] = system: Fuc(a1-2)[GalNAc(a1-3)]Gal(b1-4)GlcNAc(b1-6)GalNAc
How it was run: as §1

[5] = system: Fuc(a1-2)[GalNAc(a1-3)]Gal(b1-4)[Fuc(a1-3)]GlcNAc(b1-3)GalNAc
How it was run: as §1

[6] = system: Fuc(a1-3)[Gal(b1-4)]Glc6S
How it was run: as §1

[7] = system: Fuc(a1-3)[Gal3S(b1-4)]GlcNAc6S
How it was run: as §1

[8] = system: Fuc(a1-3)[Gal(b1-4)]GlcNAc(b1-3)Gal(b1-4)[Fuc(a1-3)]GlcNAc(b1-3)Gal(b1-4)[Fuc(a1-3)]GlcNAc
How it was run: as §1

[9] = system: Fuc(a1-3)[Gal(b1-4)]GlcNAc(b1-3)GalNAc
How it was run: as §1

Fuc(a1-3)GlcNAc = system: Fuc(a1-3)GlcNAc
How it was run: as §1

[10] = system: Fuc(a1-3)[Gal(b1-4)]GlcNAc(b1-3)Gal(b1-3)[Fuc(a1-4)]GlcNAc
How it was run: as §1

[11] = system: Fuc(a1-2)[GalNAc(a1-3)]Gal(b1-4)GlcNAc(b1-3)Gal(b1-4)GlcNAc
How it was run: as §1

[12] = system: Fuc(a1-2)[GalNAc(a1-3)]Gal
How it was run: as §1

[13] = system: Fuc(a1-2)[GalNAc(a1-4)]Gal(b1-4)GlcNAc
How it was run: as §1

[14] = system: Fuc(a1-3)[Gal(b1-4)]GlcNAc(b1-2)Man(a1-3)[Fuc(a1-3)[Gal(b1-4)]GlcNAc(b1-2)Man(a1-6)]Man(b1-4)GlcNAc(b1-4)GlcNAc
How it was run: as §1

[15] = system: Fuc(a1-3)[Neu5Ac(a2-3)]Gal(b1-4)GlcNAc(b1-3)GalNAc
How it was run: as §1

[16] = system: Fuc(a1-2)[GalNAc(a1-3)]Gal(b1-4)GlcNAc(b1-3)GalNAc
How it was run: as §1

[17] = system: Fuc(a1-2)[GalNAc(a1-3)]Gal(b1-4)GlcNAc
How it was run: as §1

[18] = system: Fuc(a1-2)[GalNAc(b1-3)]Gal
How it was run: as §1

[19] = system: Fuc(a1-3)[Gal(b1-4)]GlcNAc(b1-6)[Gal(b1-3)GlcNAc(b1-3)]Gal(b1-4)Glc
How it was run: as §1

Substance: Wza (Escherichia coli), P0A930
- glycan array binding signal (z-score) [1]: 0.907
- glycan array binding signal (z-score) [2]: -1.1
- glycan array binding signal (z-score) [3]: -1.12

Substance: AgI/IIC123-GFP (Streptococcus mutans)
- glycan array binding signal (z-score) [4]: 2.18
- glycan array binding signal (z-score) [5]: 4.84
- glycan array binding signal (z-score) [6]: -0.357
- glycan array binding signal (z-score) [7]: -0.143

Substance: Actinohivin (Actinomycete K97)
- glycan array binding signal (z-score) [8]: -0.173
- glycan array binding signal (z-score) [9]: -0.169
- glycan array binding signal (z-score) [3]: -0.17

Substance: BambL (Burhholderia ambifaria), Q0B4G1
- glycan array binding signal (z-score) (Fuc(a1-3)GlcNAc): 7.79
- glycan array binding signal (z-score) [6]: -0.021
- glycan array binding signal (z-score) [10]: 1.03

Substance: Epa22
- glycan array binding signal (z-score) [11]: 0.068

Substance: GspB (Streptococcus gordonii), Q939N5
- glycan array binding signal (z-score) [12]: -0.616

Substance: SpGH101 (Streptococcus pneumoniae), Q8DR60
- glycan array binding signal (z-score) [13]: -0.12
- glycan array binding signal (z-score) [14]: -0.202
- glycan array binding signal (z-score) [10]: -0.148
- glycan array binding signal (z-score) [2]: -0.161
- glycan array binding signal (z-score) [15]: 0.764

Substance: LcI (Legionella pneumophila)
- glycan array binding signal (z-score) [16]: 0.164
- glycan array binding signal (z-score) [4]: 2.06
- glycan array binding signal (z-score) [14]: 0.959

Substance: AgI/II Vhelical-GFP (Streptococcus mutans)
- glycan array binding signal (z-score) [17]: -0.146
- glycan array binding signal (z-score) [5]: 2.49
- glycan array binding signal (z-score) [13]: 2.31
- glycan array binding signal (z-score) [7]: -0.111

Substance: SiiE (Salmonella typhimurium), A0A0H3NVH0
- glycan array binding signal (z-score) [18]: 1
- glycan array binding signal (z-score) [6]: 1.25
- glycan array binding signal (z-score) [19]: 1.13
